TEAD-YAP inh = TEAD-YAP interaction inhibition, primary screen, TEAD-YAP interaction inhibitor project, luminescence, HEK-TIYL cells; TEAD-Gal4/YAP UAS-luciferase luminescence; inhibition, % at 9.12 µM; hit rate 1.4% among 640,000; in the data active = inhibition above about 32%;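 also: 0% = median of test compound wells and 100% = reference inhibitor wells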
MITF inh = MITF inhibitors, primary screen, biochemical, AlphaScreen, human; Microphthalmia-associated transcription factor (Homo sapiens), O75030; AlphaScreen MITF homodimerization, bead proximity signal; inhibition, % at 2.6 µM; hit rate 0.91% among 650,000; AID 1259374, 2018; in the data active = inhibition above about 50%;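 also: 0% = vehicle wells with protein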
Target sequence (O75030 whole entry, looked up): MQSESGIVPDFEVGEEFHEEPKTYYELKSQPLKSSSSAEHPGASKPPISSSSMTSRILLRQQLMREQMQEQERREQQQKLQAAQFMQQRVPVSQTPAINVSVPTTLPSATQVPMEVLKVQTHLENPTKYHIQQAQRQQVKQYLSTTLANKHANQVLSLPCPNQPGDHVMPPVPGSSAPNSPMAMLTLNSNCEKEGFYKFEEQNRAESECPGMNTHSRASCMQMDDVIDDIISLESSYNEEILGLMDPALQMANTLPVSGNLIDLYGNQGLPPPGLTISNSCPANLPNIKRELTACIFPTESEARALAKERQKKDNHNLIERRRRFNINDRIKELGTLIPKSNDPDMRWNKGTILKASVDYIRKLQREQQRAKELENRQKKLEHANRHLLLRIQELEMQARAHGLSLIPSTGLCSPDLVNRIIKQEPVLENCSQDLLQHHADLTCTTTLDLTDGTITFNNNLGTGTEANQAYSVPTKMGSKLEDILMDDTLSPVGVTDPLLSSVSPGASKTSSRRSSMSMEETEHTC
GPR151 activ = activators of human GPR151, primary screen, cell-based, PathHunter beta-arrestin, luminescence | G-protein coupled receptor 151 (Homo sapiens), Q8TDV0 | PathHunter beta-arrestin GPR151 cells | activation, % at 11.2 µM | hit rate 1% among 650,000 | AID 1508602, 2020; in the data active = activation above about 4.9%;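 also: 0% = median of compound wells and 100% = cells with positive control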
FBW7 act = FBW7 E3 ligase activators, primary screen, biochemical, AlphaScreen, human. F-box/WD repeat-containing protein 7 (Homo sapiens), Q969H0. AID 1259310, 2017. normalized activity (activation), % at 26.1 µM. hit rate 0.13% among 650,000. AlphaScreen FBW7–phospho-cyclin E peptide binding, activator screen; in the data active = normalized activity above about 1.9%;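 also: purified mutant Fbw7 with reduced substrate affinity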
GPR151 confirm = GPR151 activators, triplicate retest, confirmation, cell-based, PathHunter beta-arrestin, luminescence; 6,700 tested, under 10 active; activation, % at 11.2 µM; shares compounds with GPR151 activ; AID 1508609, 2020; GPR151 PathHunter beta-arrestin cells, 90 min; % of EA-reagent control over plate median;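 active = mean percent activation across replicates above the confirmation screen cutoff of 4.91%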
GPR119 ag = GPR119 activators in beta-arrestin cells, counter-screen for GPR151 activator project, cell-based, PathHunter beta-arrestin, luminescence, triplicate; shares compounds with GPR151 activ; 90 min; 0 = compound-well median, 100 = enzyme-acceptor control; activation, % at 11.2 µM; hit rate 0.3% among 6,700; AID 1508611, 2020;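 active = mean percent activation in the counterscreen above 29.09%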;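 also: counterscreen on off-target GPR119 to flag nonselective hits from the GPR151 activator screen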
* marks the source's active call; other numbers are inactive results; . = no result shown. Shown are actives, neighbours in structure and some others; about 3.5% of the full set was active somewhere.

SMILES | TEAD-YAP inh | MITF inh | GPR151 activ | FBW7 act | GPR151 confirm | GPR119 ag
O=C(Nc1nc(-c2cc3ccccc3o2)cs1)c1cc2ccccc2oc1=O | 0 | 7 | 21* | 0 | -1 | 8
CS(=O)(=O)c1ncc(Cl)c(C(=O)Nc2ccccc2Br)n1 | -9 | 12 | 2 | 0 | . | .
O=C(Nc1ccc(-c2cn[nH]c2)cc1)C1CCc2ccccc2C1 (stereo not given) | -4 | -5 | 5.4* | 0 | 0 | 8
COc1ccc(NC2=C(C(C)=O)C(c3ccc(N(C)C)cc3)C(C(C)=O)C(C)(O)C2)cc1 (stereo not given) | 3 | 1 | 13* | 0 | 1 | 13
O=C(COc1ccc(/C=C2/NC(=O)N(c3ccccc3)C2=O)cc1Cl)Nc1ccccc1 | -12 | -6 | 9.0* | 0 | -1 | -14
C1=CC2CC1CC2CN1CCN(C2CCCCC2)CC1 (stereo not given) | 7 | 48 | 0 | 0 | . | .
CC[n+]1c(/C=C2\Sc3ccc(C)cc3N2CCO)ccc2ccccc21 | 80* | 19 | 5.4* | 0 | 2 | 7
Cc1nn(-c2ccccn2)c2c1C(=O)CC(C)(C)C2Br (stereo not given) | 4 | 16 | 5.8* | 0 | -1 | -8
O=C1c2cccc3c(Br)ccc(c23)C(=O)N1O | 11 | -1 | -1 | 0 | . | .
Cc1ccc(CNC(=O)CCCn2c(=O)c3ccccc3n(CC(N)=O)c2=O)cc1 | 0 | -3 | 5.2* | 0 | 1 | 4
CCNC(=O)/C(=C/c1cccc([N+](=O)[O-])c1)NC(=O)c1ccc(C)cc1 | -2 | 3 | 5.9* | 1 | 1 | -2
COc1ccccc1C(=O)NC(NC(C)(C)C)C(Cl)(Cl)Cl (stereo not given) | -11 | -11 | 1 | 0 | . | .
COc1cccc(OC)c1C(=O)n1nc(C)cc1C | 9 | 16 | 0 | 0 | . | .
CC1=C(C(=O)OCc2ccccc2)C(c2ccccc2Br)C2=C(CC(c3ccccc3)CC2=O)N1 (stereo not given) | 8 | 12 | -1 | 2 | . | .
COC(=O)c1ccc(CSc2nc(N)c(NC(=O)c3ccco3)c(=O)[nH]2)o1 | -3 | 16 | 2 | 2 | . | .
Fc1ccccc1CSc1nnc(-c2cnccn2)n1Cc1ccco1 | -34 | 3 | 9.9* | 0 | 0 | 20
COc1ccc(NC(=S)N2CCN(Cc3ccc4c(c3)OCO4)CC2)cc1 | -10 | 15 | -1 | 0 | . | .
Cc1c(C=O)c2ccccn2c1CCC#N | 9 | -7 | -1 | 0 | . | .
CCOC(=O)C1CCN(c2c(N3CCN(c4cccc(Cl)c4)CC3)c(=O)c2=O)CC1 | -5 | 3 | 5.2* | 0 | -1 | -16
Cc1ccc(-n2c(SCc3cccc([N+](=O)[O-])c3)nc3[nH]ncc3c2=O)cc1Cl | 16 | -4 | 4.9* | 0 | 0 | -3
NC(=O)C1CCN(C(=O)c2ccc3c(=O)n(Cc4ccco4)c(SCc4ccc(F)cc4Cl)nc3c2)CC1 | 9 | 12 | -1 | 0 | . | .
Oc1ccc(CNc2cccc(Br)c2)c2cccnc12 | 1 | 27 | -1 | -1 | . | .
O=C(CCCn1c(=O)c2cccn2c2ccccc21)NC1CCN(Cc2ccccc2)CC1 | -4 | -6 | 0 | 0 | . | .
CC(NC(=O)C12CC3CC(CC(C3)C1)C2)C(=O)N1CCOCC1 (stereo not given) | -1 | -5 | 5.0* | -1 | -1 | -7
COc1ccccc1N1CCN(c2ncc(C(=O)Nc3ccc(Oc4ccccc4)cc3)c3ccccc23)CC1 | -6 | -9 | -2 | 0 | . | .
SMILES | TEAD-YAP inh | MITF inh | GPR151 activ | FBW7 act | GPR151 confirm | GPR119 ag
COC(CN1C(=O)C(=O)/C(=C(\O)c2ccccc2)C1c1ccccc1)OC (stereo not given) | 7 | -1 | 1 | 0 | . | .
CCOC(=O)CCCN(Cc1ccc(Cl)cc1Cl)S(=O)(=O)c1ccc(F)c(C)c1 | 12 | 15 | 5.0* | 0 | 0 | -14
O=C(NCCCc1ccccc1)C1CCN(C(=O)N2CCOc3ccccc32)CC1 | 1 | 7 | 6.1* | 0 | 1 | -7
CC(C)n1cc(/C=C2\NC(=O)N(Cc3ccc(Cl)cc3)C2=O)c2ccccc21 | 22 | 9 | -1 | 0 | . | .
O=[N+]([O-])c1ccc(/C=C2\CCCC=C2N2CCOCC2)s1 | 4 | 17 | 0 | 0 | . | .
Cc1nn(CCC#N)c2c1C1C(C2)C1(C)C (stereo not given) | -8 | -2 | 1 | 0 | . | .
COc1ccc(/C=C/c2nc3ccccc3s2)cc1S(=O)(=O)N1CCOCC1 | -9 | 6 | 0 | 0 | . | .
O=c1[nH]c(O)c(C=Nc2ccc(F)c(F)c2)c(=O)[nH]1 | 0 | -5 | 13* | -1 | 0 | 6
CCc1ccc(N(CC(=O)NC)S(C)(=O)=O)cc1 | -3 | -12 | 5.3* | 0 | 0 | -10
COc1cccc2cc(C(=O)c3ccc([N+](=O)[O-])cc3)oc12 | -13 | 10 | 7.3* | 0 | 0 | -10
CC(=O)Nc1cccc(-c2cnn3c(N4CCCCC4CCO)ccnc23)c1 (stereo not given) | -3 | -10 | 0 | 0 | . | .
COc1ccc(CNC(=O)c2c(C)nc3c(C)cccn23)cc1OC | 25 | 16 | 5.1* | 0 | 0 | 5
CCSc1nc2c(c(=O)n1Cc1ccccc1)C1(CCCCC1)Cc1ccccc1-2 | -4 | 7 | 0 | 0 | . | .
CCC(C)(NC(=O)Cc1cccs1)C(=O)NC1CCCC1 (stereo not given) | 1 | -4 | 1 | 0 | . | .
CC1=C(C(=O)NC2CCCCC2)C2(CCCCC2)OC1=O | -6 | 3 | 6.2* | 0 | 0 | -9
COc1ccc(C(=O)n2nc(N)c3cc4ccc(C)cc4nc32)cc1OC | -10 | -4 | 0 | 0 | . | .
CC(C)(C)c1ccc(/C=C2\SC(N3CCOCC3)=NC2=O)cc1 | 0 | -4 | 0 | 0 | . | .
CC(=O)N1CN(Cc2ccccc2)Cc2c1sc1c2CCCC1 | -8 | 1 | 5.5* | 0 | 0 | -3
Cc1csc(NC(=O)CSc2nnc(CSCc3ccc(F)cc3)n2C)n1 | 15 | -10 | 5.1* | 0 | 0 | 7
